SMILES strings stand for the structures. Results filed as inconclusive are left out. Active and inactive are the calls of the source. Calls come from the whole dose curve; as a rule, active = well fitted cell-killing curve with a large enough effect in the repeat runs; inconclusive = weak or mixed curves, or effect the other way; inactive = flat fitted curve, though single readings scatter.
% is set by controls: 0 for no effect and ±100 for the full control effect; potency is the fitted concentration of half-maximal effect.

This test is described as follows: qHTS RealTime-Glo MT Cell Viability Assay in HEK293 cells - 8 hour (AID 1224887). For activity change, negative = cytotoxicity: top concentration of the series differs between compounds. Note: nearly all actives have a fitted effect of over 50% in size. The conditions noted are these: RealTime-Glo luminescence; series mostly up to 76.8 µM; activity change, negative = cytotoxicity: at the top concentration. From the text: U.S. Tox21 Program National Center for Advancing Translational Sciences [NCATS] NIH Chemical Genomics Center [NCGC] U.S. Environmental Protection Agency [EPA] National Institutes of Environmental Health Sciences [NIEHS] National Toxicology Program [NTP] U.S. Food and Drug Administration [FDA] Tox21 Assay Overview: Measure of cell viability is critical in the cell-base assay. Analysis of cell viability is necessary for the characterization of cell responses to cytotoxic drugs and environmental stress. A RealTime-Glo MT Cell Viability Assay to monitor cell viability in real time of continues cell culture during 40 hours of compound treatment was used to screen Tox21 10K library compounds in Hek293 cells. The RealTime-Glo MT Cell Viability Assay is a nonlytic, homogeneous, bioluminescent method to measure cell viability in real time using a simple, plate-based method. The assay involves adding NanoLuc luciferase and a cell-permeant prosubstrate to cells in culture. Viable cells reduce the proprietary prosubstrate to generate a substrate for NanoLuc luciferase. This substrate diffuses from cells into the surrounding culture medium, where it is rapidly used by the NanoLuc Enzyme to produce a luminescent signal. The signal correlates with the number of viable cells, making the assay well suited for cytotoxicity studies.
Tox21 Assay Protocol Summary: The mixture of Hek293 cell suspension and reagents were dispensed at 600cells/6 ul/well in 1536-well tissue culture treated black solid bottom plates using a Multidrop dispenser. After the assay plates were incubated at a 37 C/5% CO2 incubator for 5 hours, 23 nL of compounds dissolved in DMSO, positive and negative controls was transferred to the assay plate by a pintool work station. The plates were incubated at 37 C for 40 hours. The luminescence intensity were measured at 0h, 8h, 16h, 24h, 32h and 40h time points using ViewLux plate reader during compound treatment.
On to `CCCn1cnc2c1c(=O)n(CCCCC(C)=O)c(=O)n2C`, for which the “activity change, negative = cytotoxicity” value was -1.01% [at 35.3 µM] (inactive).
Take `Nc1cccc([N+](=O)[O-])c1`: the “activity change, negative = cytotoxicity” value is 2.2% (inactive).
Regarding `O=C(O)c1ccco1`, the “activity change, negative = cytotoxicity” value is 9.35% (inactive).
With `CCN(CC)CCNc1ccc(CNC=O)c2sc3ccc(OC)cc3c(=O)c12`, the Potency was 34.7 µM (active).
Turning to `O=[N+]([O-])c1ccc(NCCO)c(OCCO)c1`, the “activity change, negative = cytotoxicity” value was -4.76% (inactive).
The same measure, in the same setting: to `O=C(OCCc1ccccc1)c1ccccc1` belongs -12% (inactive); to `CC(COCCO)OCCO` (stereo not given), 3.49% (inactive); to `CCCCOC(=O)CCCCCCCC(=O)OCCCC`, 10.7% (inactive).
Consider `CC(=O)[O][Al][O]C(C)=O`, for which the “activity change, negative = cytotoxicity” value is 12.3% (inactive).
With `CN(Cc1ccc(C(C)(C)C)cc1)Cc1cccc2ccccc12`, the “activity change, negative = cytotoxicity” value was -19.5% [at 35.3 µM] (inactive).
Regarding `O=C1C(O)=C(O)C(=O)C(O)=C1O`, the “activity change, negative = cytotoxicity” value was -6.2% [at 35.3 µM] (inactive).
As for `Cc1c(N)cccc1[N+](=O)[O-]`, the “activity change, negative = cytotoxicity” value is -10.6% (inactive).
On the same count and under the same terms, in the case of `CCCCCCCCCCCC(=O)OC[C@@H](O)[C@H]1OC[C@H](OCCO)[C@H]1OCCO` it was -25.5% (inactive).
The same measure, in the same setting: to `CCCCC(CC)COC(=O)CCCCCCCCC(=O)OCC(CC)CCCC` (stereo not given) belongs 2.99% (inactive).
On the same count and under the same terms, to `CCCCCCCCCCCCCCOS(=O)(=O)O` belongs -12.7% (inactive).
In the case of `C=C1C(=C/C=C2\CCC[C@]3(C)[C@@H]([C@H](C)/C=C/[C@@H](O)C4CC4)CC[C@@H]23)C[C@@H](O)C[C@@H]1O`, the Potency is 19 µM (active).
Take `C=CCOc1ccccc1OCC(O)CNC(C)C` (stereo not given): the “activity change, negative = cytotoxicity” value is 2.29% [at 35.3 µM] (inactive).
Regarding `O=[N+]([O-])c1ccc2[nH]ncc2c1`, the “activity change, negative = cytotoxicity” value is -0.139% (inactive).
On the same count and under the same terms, in the case of `CCCCc1ncc(/C=C(\Cc2cccs2)C(=O)O)n1Cc1ccc(C(=O)O)cc1` it was 0.178% [at 35.3 µM] (inactive); in that of `O=C1CCC(=O)O1`, 8.48% (inactive); in that of `COc1cc(Cl)ccc1Oc1ccc(Cl)cc1Cl`, -19.9% (inactive).
Take `CN(C)c1ccc(/C=C/c2ccc([N+](=O)[O-])cc2)cc1`: the activity change, negative = cytotoxicity was -2.66% [at 6.97 µM] (inactive).
Same read-out and setting: in the case of `CCO[Si](CCCCl)(OCC)OCC` it was 5.81% (inactive); in that of `CCCCCCCC/C=C\CCCCCCCC(=O)OCC`, 4.96% (inactive).
`CC(=O)NO`: the “activity change, negative = cytotoxicity” value was -1.49% [at 35.3 µM] (inactive).
In the case of `O=C(O)CC(=O)C(=O)O`, the “activity change, negative = cytotoxicity” value is -1.02% (inactive).
The same measure, in the same setting: to `O=C(O)C(S)C(S)C(=O)O` (stereo not given) belongs 5.1% [at 35.3 µM] (inactive); to `CCCCCCCC#N`, -6.06% (inactive); to `CNC(=O)CN(CCN(CCN(CC(=O)[O-])CC(=O)NC)CC(=O)[O-])CC(=O)[O-].O.[Gd+3]`, 3.27% [at 35.3 µM] (inactive).
For the molecule `CC/C=C\CCOC(=O)CC`, the “activity change, negative = cytotoxicity” value is 0.364% (inactive).
Still for that read-out and setting: to `c1ccc(C(O[C@H]2CCCN(CCc3ccc4c(c3)OCO4)C2)c2ccccc2)cc1` belongs -19.1% [at 35.3 µM] (inactive); to `NCc1ccccc1Sc1ccccc1CO`, 2.92% [at 35.3 µM] (inactive); to `C=C(C)C(=O)OCCO`, 3.99% (inactive).
Still for that read-out and setting: in the case of `CCCCCCCCCCCCCCCCOS(=O)(=O)O` it was -29.4% [at 35.3 µM] (inactive); in that of `Nc1ccccc1S(=O)(=O)c1ccccc1`, -15.1% (inactive); in that of `Nc1ccc(S(=O)(=O)Nc2ccccc2)cc1`, -9.47% [at 35.3 µM] (inactive).
Consider `Nc1c(CC(=O)O)cccc1C(=O)c1ccc(Br)cc1`, for which the “activity change, negative = cytotoxicity” value is 21.5% [at 35.3 µM] (inactive).
On the same count and under the same terms, in the case of `Cc1[nH]c(C)c(Cl)c(=O)c1Cl` it was -23.4% [at 15.8 µM] (inactive).
On the same count and under the same terms, to `C/C=C(/C(=C/C)c1ccc(OC(C)=O)cc1)c1ccc(OC(C)=O)cc1` belongs 0.532% [at 35.3 µM] (inactive).
On the same count and under the same terms, to `C[C@@H]1C[C@H]2O[C@@]3(O[C@@H]2C(C)(C)O)[C@H](O)[C@@]2(C)[C@@H]4CC[C@H]5C(C)(C)[C@@H](O[C@@H]6OC[C@@H](O)[C@H](O)[C@H]6O)CC[C@@]56C[C@@]46CC[C@]2(C)[C@@H]13` belongs 10.4% [at 35.3 µM] (inactive).
